From PubChem BioAssay (NCI)
Several values for one entry are separate records, joined by “and”; a condition that tells them apart may be missing. Equal entries are not always repeated. The panel holds about 83,000 compounds, 20% with a hit somewhere; the sample as a whole holds those more often.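 Compound tested at a single concentration for 48 hours in 96-well plates; a percent growth value below 10 was scored as active.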 Activity calls are given as the source filed them.

test system: MDA-MB-468 breast; test: NCI-60 one-dose screen, 48 h (100 = growth as untreated, 0 = no growth, -100 = all killed); details: 10 µM unless noted

Row | Structure (SMILES) | growth
1 | COc1ccc2c(c1)[n+]([O-])c(C(=O)/C=C/C=C(\Cl)c1cc(OC)c(OC)c(OC)c1)c(C)[n+]2[O-] | 62.2% (inactive)
2 | Nc1ccc2c(c1)Cc1cc(NC(=O)C(F)(F)F)ccc1-2 | 75.7% (inactive)
3 | CCn1c(Cc2ccccc2Nc2c(Cl)cccc2Cl)nnc1SCC(=O)Nc1ccccc1C(F)(F)F | 69.9% (inactive)
4 | COc1cc(-c2nn(-c3cccc(NC(=O)Nc4cc(C(F)(F)F)cc(C(F)(F)F)c4)c3)cc2-c2ccncc2)ccc1Cl | -25.4% (active)
5 | COc1c(N2CC3CCCNC3C2)c(F)cc2c(=O)c(C(=O)N/N=C/c3c[nH]c4ccccc34)cn(C3CC3)c12 (stereo not given) | 100% (inactive)
6 | COc1ccccc1/C=C1\Oc2cc(OCCN3CCCC3)ccc2C1=O | 56.3% (inactive)
7 | COc1c(Cl)ccc2c(-c3nc4cc(Cl)c(F)cc4s3)cc(=O)oc12 | 80% (inactive)
8 | Cc1cc(C(C)(CC(C)C)c2ccc(O)c(C)c2)ccc1O | 103% (inactive)
9 | N=C(N=C(N)N)N1CCOCC1 | 100% (inactive) and 101% (inactive)
10 | O=C1CN2CCC1C/C2=C\c1ccnc2c(Cl)cccc12 (stereo not given) | 90.8% (inactive)
11 | CCCC(=O)Oc1ccc(/C(=C(\C)c2ccccc2)c2ccc(OCCN(CC)CC)cc2)cc1 | 62.4% (inactive)
12 | O=c1c2sc3ncccc3c2nnn1-c1ccccc1 | 104% (inactive)
13 | O=C1NC(=S)N[C@H]1CC(=O)n1cnc2ccccc21 | 86.3% (inactive)
14 | O=c1oc2ccc(F)cc2c(=O)n1-c1ccc(F)cc1F | -4.2% (active)
15 | Cc1sc2nc(NCc3ccccc3Cl)[nH]c(=O)c2c1C | 101% (inactive)
16 | Cc1nc2ccccc2n1-c1ncnc2c1CC(C)c1ccccc1N2C (stereo not given) | 80.9% (inactive)
17 | CCOc1ccc(NC(=O)c2ccccc2-c2ccccc2C(=O)O)cc1 | 101% (inactive)
18 | Cc1ccc(/C=C(\C#N)C(=O)Nc2ncc(Cc3cc(Cl)ccc3Cl)s2)o1 | 69.6% (inactive)
19 | COC(=O)c1ccc2[nH]c(O)c(C(=Nc3ccc(N(C)C(=O)CN4CCN(C)CC4)cc3)c3ccc(C)cc3)c2c1 | -50.1% (active)
20 | Cn1c2ccccc2c2c(OC(=O)c3ccccc3)c3c(nc21)-c1ccccc1C3 | 100% (inactive)

Row | Structure (SMILES) | growth
21 | CC(=O)C(C)Cc1cc2c(cc1C)C(C)(C)CCC2(C)C (stereo not given) | 97.6% (inactive)
22 | COc1ccc(CN2c3ccccc3Sc3ccccc32)cc1O | 9.33% (active)
23 | Oc1c(Br)cc(Cl)cc1C(c1cc(Cl)cc(Br)c1O)C(Cl)(Cl)Cl | -4.05% (active)
24 | CC1=C2[C@@H](CC1)[C@]1(C)O[C@@](C3CC3)(C[C@H]1OC(=O)CO)[C@H]2OC(=O)/C=C/c1ccccc1 | 83% (inactive)
25 | C#CC[C@@H]1C[C@]2(C)[C@H]3CC=C4[C@H]5CC(C)(C)CC[C@]5(C(=O)NCCCCN)CC[C@@]4(C)[C@]3(C)CC[C@H]2C(C)(C)[C@H]1OC(C)=O | -39.7% (active)
26 | COc1ccc(C2CC(=O)c3c(O)c(OC)c(OC)c(OC)c3O2)c(O)c1 (stereo not given) | -3.61% (active)
27 | N=C(N)c1ccc(-c2ccc(-c3ccc(Cl)c(Cl)c3)o2)nc1 | -17% (active)
28 | CN(C)c1ccc2cc3c(cc2c1)Oc1ccccc1N3.[Cl][Zn][Cl] | -10.4% (active)
29 | COc1cc(NCC(O)CN(CC(C)C)C2CCCC2)c2ncccc2c1 (stereo not given) | -13.4% (active)
30 | COS(=O)(=O)CCN(CCOS(C)(=O)=O)S(C)(=O)=O | 104% (inactive)
31 | C#C[C@]1(O)CC[C@H]2[C@@H]3CC=C4c5sc(Nc6cc(F)ccc6F)nc5CC[C@]4(C)[C@H]3CC[C@@]21C | -45.6% (active)
32 | CC(=O)C1C(=O)C(=O)N(c2cccc([N+](=O)[O-])c2)C1=O (stereo not given) | 102% (inactive)
33 | O=C(CCc1nnc(Cn2cnc3nc[nH]c3c2=O)o1)c1nc2ncccc2[nH]1 | 102% (inactive)
34 | CC1=CC(C)(C)NC(=S)N1c1ccc(S(=O)(=O)O)c2cccc(S(=O)(=O)O)c12 | 107% (inactive)
35 | O=[N+]([O-])c1cccc(C(F)(F)F)c1 | 101% (inactive)
36 | Cc1nnc2c(Cc3ccccc3)nc3ccccc3n12 | 89.6% (inactive)
37 | CCN(CC)CCC(CNc1ccnc2cc(Cl)ccc12)c1ccc(O)cc1 (stereo not given) | 81.1% (inactive)
38 | O=C(CN1CCN(c2cc(=O)n(-c3ccccc3)c3ccccc23)CC1)Nc1nc(-c2ccc(Cl)cc2)cs1 | 9.61% (active)
39 | O=C1OC(c2ccc(-c3ccccc3)cc2)=C/C1=C/c1c(Cl)cccc1Cl | 90.8% (inactive)
40 | CN(C)c1ccc(/C=C/C2=[N+](C)c3ccccc3C2(C)C)cc1 | 6.5% (active)
